The test system of this assay is HepG2. Briefly: GSK_TCMDC: Percent inhibition of human HepG2 cell line. Test compounds present at 10uM. It counts as functional.
In the case of `COc1ccc(-c2ccc(NC(=O)c3cccs3)cc2)cc1CN1CCCN(C)CC1.O=C(O)C(F)(F)F`, the Inhibition came out at 31%.

`CN1CCCN(Cc2ccc(-c3cccc(NC(=O)c4ccc(C#N)cc4)c3)cc2)CC1.O=C(O)C(F)(F)F` yielded an Inhibition of 29%.

Compound `Cc1ccc2nc(C)cc(N/N=C/c3ccccc3[N+](=O)[O-])c2c1` returned an Inhibition of 5%.

With `COc1cc2ncnc(NCCc3ccccc3Cl)c2cc1OC`, the Inhibition was 0%.

`Oc1cc(Nc2ccnc3cc(-c4ccc(CN5CCCCC5)o4)c(Cl)cc23)c(Cl)cc1F` registered an Inhibition of 0%.

In turn, `Cl.OC(c1cc(C(F)(F)F)nc2c(F)cccc12)C1CCCCN1` (stereo not drawn) had an Inhibition of 0%.

`CC(=O)c1ccc(Nc2c(C(N)=O)cnc3cc(-c4c(C)noc4C)ccc23)cc1` registered an Inhibition of 0%.

`CC(C)COc1ccc(C(O)C(CN2CCCCC2)c2ccccc2)cc1` (stereo not drawn) yielded an Inhibition of 11%.

Compound `Cl.N=C(N)NN=Cc1ccc2ccc3ccccc3c2c1` returned an Inhibition of 34%.

In turn, `CCn1c(-c2nonc2N)nc2cnc(Oc3cccc(NC(=O)c4ccc(OCCN5CCCCC5)cc4)c3)cc21` registered an Inhibition of 16%.

`Cc1noc(C)c1-c1cccc(CNCc2cccc(-c3cccc(-c4nc5cc(C(F)(F)F)ccc5[nH]4)c3)c2)c1.O=C(O)C(F)(F)F`: the Inhibition came to 18%.

The compound `CC(=O)Nc1cccc(C(=O)Nc2ccc(-c3cccc(-c4nc5cc(F)ccc5[nH]4)c3)cc2)c1` displayed an Inhibition of 90%.

`CCOC(=O)c1ccc(NC(=O)N(Cc2ccc(-c3ccc(CN4CCNCC4)cc3)cc2)C2CCN(Cc3ccccc3)CC2)cc1.O=C(O)C(F)(F)F` yielded an Inhibition of 14%.

Compound `Cc1cccc2nc(-c3cccc(-c4ccc(CNCc5cnn(-c6ccccc6)n5)cc4)c3)[nH]c12.O=C(O)C(F)(F)F` had an Inhibition of 20%.

For the compound `COc1ccc(-c2ccc(NC(=O)c3cccc(Cl)c3)cc2)cc1CN1CCC(O)CC1.O=C(O)C(F)(F)F`, the Inhibition worked out at 15%.

Compound `CC(C)(CNCc1ccc(C(F)(F)F)cc1)c1nc(-c2ccc(Cl)c(O)c2)c(-c2ccncc2)[nH]1.Cl` gave an Inhibition of 42%.

In the case of `Cc1ccc(F)c(CN2CCC(N3CC(c4ccccc4)(c4ccccc4)OC3=O)CC2)c1Cl`, the Inhibition is 11%.

Regarding `COC(=O)c1cc(/C(C)=N/Nc2nc3ccccc3[nH]2)ccc1O`, the Inhibition is 9%.

`Cc1cc(N[C@@H](CC(C)C)C(=O)NCc2cccc(F)c2)nc(Nc2ccccc2)n1.O=C(O)C(F)(F)F`: the Inhibition is given as 0%.

As for `COc1ccc(Nc2nc(N/N=C/c3ccc(-c4ccc([N+](=O)[O-])cc4)o3)nc(Nc3ccccc3)n2)cc1`, the Inhibition turned out to be 0%.

`N#Cc1cncc(-c2nc3c(N4CCC(N5CCCC5)CC4)cccc3n2CCNCc2ccccc2)c1.O=C(O)C(F)(F)F` returned an Inhibition of 3%.

The compound `CCOC(=O)c1ccc(-c2cnc(N)c(-c3nc4cccc(C)c4[nH]3)c2)cc1` yielded an Inhibition of 43%.

In turn, `Cc1ccc(CNC(=O)[C@H](CCCN)Nc2cc(C)nc(NCC3CCCCC3)n2)cc1.O=C(O)C(F)(F)F` returned an Inhibition of 1%.

Take `CC(C)(C)c1ccc(CN2CCC(CNC(=O)c3cc(-c4ccccc4Cl)cs3)C2)cc1.O=C(O)C(F)(F)F` (stereo not drawn): the Inhibition worked out at 33%.

The compound `CCN(CCNc1nc(NCCc2cnc[nH]2)nc(N(CCC#N)Cc2ccccc2)n1)c1cccc(C)c1` had an Inhibition of 13%.

In turn, `CC[C@]1(C)C[C@@H](NC(=O)NC(=O)c2ccc(OC)cc2)[C@]2(C)[C@H](C)CC[C@]3(CCC(=O)[C@H]32)[C@@H](C)[C@@H]1OC(=O)NC(=O)c1ccc(OC)cc1` registered an Inhibition of 10%.

Take `COc1ccc(C2CC(=O)C3=C(C2)NC(C)=C(C(=O)OC(C)C)C3c2c(F)cccc2Cl)cc1OC` (stereo not drawn): the Inhibition was 0%.

Take `COc1cc(-c2nc(-c3ccc([N+](=O)[O-])cc3)c(-c3ccccc3)[nH]2)cc(OC)c1O`: the Inhibition came to 7%.

Turning to `COc1ccc(Nc2ncc(Cl)c(Nc3cccnc3C(N)=O)n2)cc1N1CCN(C)CC1.Cl`, the Inhibition was determined as 77%.

The compound `O=CO.O=S1(=O)NCc2ccc(Nc3nccc(Nc4ccc5c(cnn5Cc5ccccc5)c4)n3)cc21` came in with an Inhibition of 0%.

For `NCCCNc1ccnc2cc(Cl)ccc12`, the Inhibition was found to be 14%.

In turn, `C[C@@H](C(=O)N1CCOCC1)N1CC[C@H](NS(=O)(=O)c2ccc3ccnc(N)c3c2)C1=O.O=CO` displayed an Inhibition of 0%.

On to `CCN(CC)S(=O)(=O)c1ccc(C(=O)Oc2ccccc2N(Cc2ccc(OC)cc2)C2=NS(=O)(=O)c3ccccc32)cc1`, for which the Inhibition is 0%.

What is called Inhibition is how much of the control response was suppressed. Read a low Inhibition as a weak effect.

Source of the values: ChEMBL document CHEMBL1157539, “Thousands of chemical starting points for antimalarial lead identification” (Nature, 2010).
